Source: PubChem BioAssay (Broad Institute)
These entries were drawn from the full list.
aSyn 5UTR act: Activators via SNCA 5'UTR binding, MLPCN; alpha-synuclein 5'UTR reporter, activators screen; AID 1814; activity score, % (tested at 7.5 µM), hits read low; 300,000 tested, 7.1% active; in the data active = activity score below about -60%
* marks the source's active call; other numbers are inactive results.

Results for Cc1ccc(C)c(-c2nc3cc(N)ccc3o2)c1 ?
aSyn 5UTR act: 63

What do the screens show for `O=C(Nc1ccc2c(c1)OCCO2)NC1(C(F)(F)F)Oc2ccccc2O1`?
aSyn 5UTR act: 62

What do the screens show for `Cc1ccccc1OCCN1C(=O)c2ccccc2C1=O`?
aSyn 5UTR act: -93*

What do the screens show for `CCOc1cc(-c2nc3ccccc3s2)ccc1O`?
aSyn 5UTR act: -98*

What do the screens show for `Cn1c(CN2CCCC2)nc2cc(NC(=O)c3ccco3)ccc21`?
aSyn 5UTR act: -116*

What do the screens show for `O=[N+]([O-])c1ccc(N/N=C/c2cn(-c3ccccc3)nc2-c2ccccc2)cc1`?
aSyn 5UTR act: -71*

Results for Cn1c(SCc2ccc(F)cc2)nnc1-c1cnccn1 ?
aSyn 5UTR act: -85*

How did CCc1ccc(OCC(=O)O/N=C(\N)c2cccnc2)cc1 do in these assays?
aSyn 5UTR act: -83*

What do the screens show for `O=C(Nc1ccc(CN2CCOCC2)cc1)c1ccco1`?
aSyn 5UTR act: -69*

Results for C=CCOc1cccc(CNc2cccc(C(=O)O)c2)c1 ?
aSyn 5UTR act: -77*

How did Nc1ccc2c(c1)sc1ccccc12 do in these assays?
aSyn 5UTR act: -148*

How did CC(C)CNC(=S)NC(=O)c1ccc(F)cc1 do in these assays?
aSyn 5UTR act: -150*

Results for COc1cccc(NC(=O)c2oc3ccccc3c2NC(C)=O)c1 ?
aSyn 5UTR act: -121*

Results for O=C(CSc1nccc(=O)[nH]1)Nc1ccc2c(c1)OCCO2 ?
aSyn 5UTR act: -139*

Results for O=C(Nc1ccc2c(c1)OCCO2)c1cnc2n(c1=O)CCS2 ?
aSyn 5UTR act: -75*

How did COc1ccc(C2=Nn3c(nnc3-c3ccccc3)SC2)cc1OC do in these assays?
aSyn 5UTR act: 59

Results for COc1ccc2nc(NC(=O)CSc3nnc(-c4ccoc4C)n3C)sc2c1 ?
aSyn 5UTR act: -134*

Results for COc1ccc(-c2cc(=NC(CC(C)C)C(=O)O)c3cc(C)ccc3o2)cc1 (stereo unspecified) ?
aSyn 5UTR act: -153*

Results for CC(NC(=O)COC(=O)c1ccc2c(c1)S(=O)(=O)N=C1CCCCCN12)C12CC3CC(CC(C3)C1)C2 (stereo unspecified) ?
aSyn 5UTR act: 68

Results for O=C1NN(c2ccccc2)C(=O)/C1=C/c1coc2ccccc2c1=O ?
aSyn 5UTR act: -138*

What do the screens show for `COc1cc2c(cc1NCc1ccccn1)oc1ccccc12`?
aSyn 5UTR act: -154*

What do the screens show for `O=[N+]([O-])c1ccccc1N/N=C/c1cccc(O)c1O`?
aSyn 5UTR act: -104*

How did C/C(CC1CC(COCC(C)C)OC1=O)=N\Nc1nc(-c2ccccc2)cs1 (stereo unspecified) do in these assays?
aSyn 5UTR act: -82*

What do the screens show for `N#Cc1cc2c(nc1SCC(=O)N1CCOCC1)CCCCC2`?
aSyn 5UTR act: -65*

Results for Cc1cccnc1NC(=S)NC(=O)/C=C/c1ccco1 ?
aSyn 5UTR act: -89*

How did Cc1cccc(C(=O)Nc2ccc(C(=O)/C=C/c3cccnc3)cc2)c1 do in these assays?
aSyn 5UTR act: -98*

Results for Cc1nc(S(=O)(=O)N2CCOCC2)c(C#N)c(C)c1Cl ?
aSyn 5UTR act: -100*

What do the screens show for `COc1ccc(NC(=O)c2cc3ccccc3o2)cc1OC`?
aSyn 5UTR act: -150*

Results for COc1ccc(N(Cc2cc3cc(OC)ccc3[nH]c2=O)S(=O)(=O)c2ccc(NC(C)=O)cc2)cc1 ?
aSyn 5UTR act: 93

How did COc1ccc(CN(C)CC(=O)Nc2ccccc2-c2ccccc2)c(OC)c1 do in these assays?
aSyn 5UTR act: 46

What do the screens show for `Cc1[nH][nH]c(=O)c1C(c1c(C)[nH][nH]c1=O)c1cn(Cc2ccc(Cl)c(Cl)c2)c2ccccc12`?
aSyn 5UTR act: 90

What do the screens show for `O=C(CCc1nnc(-c2ccc(-c3ccccc3)cc2)o1)NCCc1ccccn1`?
aSyn 5UTR act: 90

How did CC(C)N1CCc2c(sc(NC(=S)NC(=O)c3ccccc3)c2C#N)C1 do in these assays?
aSyn 5UTR act: -143*

How did O=C(Nc1ccc(S(=O)(=O)N2CCCCCC2)cc1)c1[nH]ncc1[N+](=O)[O-] do in these assays?
aSyn 5UTR act: 86

Results for Cc1cccc2[nH]c(-c3ccc(NC(=O)c4ccco4)cc3)nc12 ?
aSyn 5UTR act: -225*

What do the screens show for `Nc1ccc(SCc2nc3cccc4c3n2CCC4)cc1`?
aSyn 5UTR act: -99*

Results for Cc1cccc(/C(N)=N/OC(=O)c2ccc3c(c2)OCO3)c1 ?
aSyn 5UTR act: -116*

Results for S=C(Nc1cccnc1)Nc1cccc2cnccc12 ?
aSyn 5UTR act: 66

How did CC1CCc2c(sc(/N=C/c3cccnc3)c2C(N)=O)C1 (stereo unspecified) do in these assays?
aSyn 5UTR act: -103*

Results for Nc1ccc2c(c1)Cc1cc([N+](=O)[O-])ccc1-2 ?
aSyn 5UTR act: -79*

Results for O=C(N/N=C/c1cccs1)c1ccc2ccccc2c1 ?
aSyn 5UTR act: -240*

Results for O=C(Nc1ccccc1Cl)c1cccc(COc2cc(Cl)ccc2Cl)c1 ?
aSyn 5UTR act: -120*

How did CN(C(=O)C1CCC(=O)N(Cc2cccc(F)c2)C1)C1CCCCC1 (stereo unspecified) do in these assays?
aSyn 5UTR act: -126*

What do the screens show for `O=c1c2ccccc2nc(-c2ccccc2)n1Cc1ccccc1`?
aSyn 5UTR act: -93*

Results for CC(C)(C)S(=O)(=O)c1cnc(-c2ccc(Cl)cc2)nc1N ?
aSyn 5UTR act: -114*

Results for Cc1c(C(=O)Nc2ccccc2)sc2nc(-c3ccccc3)cn12 ?
aSyn 5UTR act: -160*
